Source: PubChem BioAssay (Tox21)
Records with an inconclusive call do not appear. Activity calls are given as the source filed them. Unless noted, calls follow the shape of the full dose curve.

How the values were obtained:
[1] = Nuclear factor erythroid 2-related factor 2/antioxidant responsive element (Nrf2/ARE) small molecule agonists: qHTS cell viability counter screen in human keratinocytes (AID 1919968; active = well fitted cell-killing curve with a large enough effect in the repeat runs; also: nearly all actives have a fitted effect of over 55% in size; also: potency is read from the fitted curve at half-maximal effect)
Summary of the method: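 Seed 1,500 KeratinoSens cells per well, then incubate 5 h at 37 C/5% CO2. Add compounds in DMSO and incubate 23 h. Add CellTiter-Fluor, wait 1 h and read fluorescence.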

[2] = Nuclear factor erythroid 2-related factor 2/antioxidant responsive element (Nrf2/ARE) small molecule agonists: luciferase reporter gene qHTS assay in human keratinocytes (AID 1919969); also: nearly all actives have a fitted effect of over 35% in size; also: potency is read from the fitted curve at half-maximal effect
[3] = biological target: Gonadotropin-releasing hormone receptor (Homo sapiens) (UniProt P30968); experiment: Human gonadotropin-releasing hormone receptor (GnRHR) small molecule agonists, calcium flux assay in GnRHR-HEK293 cells (AID 1920063); also: nearly all actives have a fitted effect of over 35% in size
Chain of Gonadotropin-releasing hormone receptor (Homo sapiens) (P30968 whole entry, looked up): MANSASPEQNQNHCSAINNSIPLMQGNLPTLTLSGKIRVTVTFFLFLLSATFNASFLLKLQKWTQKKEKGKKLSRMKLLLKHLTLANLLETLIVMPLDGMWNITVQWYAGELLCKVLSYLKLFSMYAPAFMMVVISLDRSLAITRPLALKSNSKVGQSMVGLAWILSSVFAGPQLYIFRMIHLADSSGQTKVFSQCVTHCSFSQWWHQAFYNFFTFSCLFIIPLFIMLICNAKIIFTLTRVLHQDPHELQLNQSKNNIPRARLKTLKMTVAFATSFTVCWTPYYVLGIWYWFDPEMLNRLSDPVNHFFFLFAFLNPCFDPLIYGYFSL
Summary of the method: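 Cells: HEK293 stably expressing human GnRHR. Steps: overnight (18 h) culture, 1 h calcium dye loading at 37 C, compound addition, kinetic fluorescence read at 480/540 nm. Each compound tested at 15 concentrations in triplicate.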

[4] = p53 small molecule agonists, cell-based qHTS assay with human liver microsomes (AID 1963577);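 also: p53 response element beta-lactamase reporter cells with liver microsomes plus NADPH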
Summary of the method: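 16 h, 37 C exposure of p53RE-bla cells to compounds with human liver microsomes and NADPH (0.5 mg/mL final each); detection via LiveBLAzer mixture, 2 h dark at room temperature.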

[5] = p53 small molecule agonists, cell-based qHTS assay with rat liver microsomes (AID 1963578)
Summary of the method: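 With rat liver microsomes and NADPH present (0.5 mg/mL final each), p53RE-bla cells are treated with compound for 16 h at 37 C. LiveBLAzer detection mixture is then applied for 2 h at room temperature in the dark.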

[6] = p53 small molecule agonists, cell-based qHTS assay with rat liver microsomes: qHTS cell viability counter screen (AID 1963580); also: nearly all actives have a fitted effect of over 45% in size
Summary of the method: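 Intracellular ATP, by CellTiter-Glo luminescence, defines viability. HCT-116 p53RE-bla cells, 4,000 per well, were compound-treated in the presence of rat liver microsomes and NADPH for 16 h at 37 C.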

[7] = p53 small molecule agonists, cell-based qHTS assay: qHTS cell viability counter screen (AID 1963581); also: nearly all actives have a fitted effect of over 45% in size
Summary of the method: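 Cells: HCT-116 with p53 response element-driven beta-lactamase. Treatment: 16 h, 37 C, compounds in DMSO. Read: CellTiter-Glo luminescence after 30 min RT.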

[8] = p53 small molecule agonists, cell-based qHTS assay (AID 1963582; active = well fitted activation curve with a large enough effect in the signal ratio in the repeat runs, not every such curve was filed as active; the % refers to the signal ratio)
Summary of the method: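 Quantitative HTS in p53RE-bla cells: after a 5 h settling period, compounds delivered in DMSO were left on cells for 16 h at 37 C, and reporter induction was measured as fluorescence following 2 h substrate loading.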

[9] = biological target: Muscarinic acetylcholine receptor M1 (Homo sapiens) (UniProt P11229); experiment: Cholinergic receptor muscarinic 1 (CHRM1) small molecule agonists, cell-based qHTS assay (AID 1963589); also: nearly all actives have a fitted effect of over 35% in size
Chain of Muscarinic acetylcholine receptor M1 (Homo sapiens) (P11229 whole entry, looked up): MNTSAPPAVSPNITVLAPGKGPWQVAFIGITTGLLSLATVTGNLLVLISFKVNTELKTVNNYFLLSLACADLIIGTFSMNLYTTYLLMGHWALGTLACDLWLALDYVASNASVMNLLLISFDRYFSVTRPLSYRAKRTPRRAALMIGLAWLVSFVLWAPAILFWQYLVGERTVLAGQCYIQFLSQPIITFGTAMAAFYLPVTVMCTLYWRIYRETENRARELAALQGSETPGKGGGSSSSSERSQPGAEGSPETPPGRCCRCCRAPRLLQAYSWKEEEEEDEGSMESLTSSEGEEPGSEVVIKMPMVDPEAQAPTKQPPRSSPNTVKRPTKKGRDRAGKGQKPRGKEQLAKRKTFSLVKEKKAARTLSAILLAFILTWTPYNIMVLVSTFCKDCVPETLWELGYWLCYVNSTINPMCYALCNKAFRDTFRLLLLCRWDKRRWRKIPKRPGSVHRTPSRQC
Summary of the method: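 Agonist-mode qHTS in CHO cells stably carrying human muscarinic M1. Intracellular calcium is tracked by fluorescence every second after compound transfer; each compound runs at 15 concentrations in three independent runs.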

[10] = cAMP Responsive Elements (CRE) small molecule agonists, cell-based qHTS assay (AID 1963590)
Summary of the method: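 Agonist mode qHTS in CRE-bla HEK 293T cells: compounds dosed from DMSO for 3 h at 37 C/5% CO2, followed by LiveBLAzer B/G FRET substrate for 2 h at room temperature.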

[11] = cAMP Responsive Elements (CRE) small molecule antagonists, cell-based qHTS assay (AID 1963591; active = well fitted inhibition curve with a large enough effect in the signal ratio in the repeat runs, not every such curve was filed as active; the % refers to the signal ratio)
Summary of the method: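 Antagonist mode: test compounds are co-incubated with the adenylyl cyclase activator NKH477 (0.25 uM final) on CRE-bla HEK293T cells for 3 h at 37 °C, followed by LiveBLAzer substrate loading.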

[12] = biological target: Beta-2 adrenergic receptor (Homo sapiens) (UniProt P07550); experiment: Adrenergic beta2 receptor (ADRB2) small molecule agonists, cell-based qHTS assay (AID 1963593);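 also: CHO cells stably overexpressing human ADRB2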
Chain of Beta-2 adrenergic receptor (Homo sapiens) (P07550 whole entry, looked up): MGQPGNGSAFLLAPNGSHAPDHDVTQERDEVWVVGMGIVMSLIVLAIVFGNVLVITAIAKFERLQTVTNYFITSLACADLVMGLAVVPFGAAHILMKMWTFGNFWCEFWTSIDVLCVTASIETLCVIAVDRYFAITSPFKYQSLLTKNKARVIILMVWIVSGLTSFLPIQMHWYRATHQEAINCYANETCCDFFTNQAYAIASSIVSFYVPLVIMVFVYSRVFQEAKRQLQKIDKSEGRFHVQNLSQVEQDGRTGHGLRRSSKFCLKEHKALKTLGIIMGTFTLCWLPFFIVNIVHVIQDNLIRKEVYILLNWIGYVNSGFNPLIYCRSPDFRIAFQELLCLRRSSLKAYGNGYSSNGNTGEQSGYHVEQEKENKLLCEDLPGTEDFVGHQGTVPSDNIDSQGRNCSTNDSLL
Summary of the method: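 CHO cells stably over-expressing ADRB2 were plated overnight at 37C, then dosed with compounds plus a stimulation mix containing 100uM IBMX and 25uM Ro-20-1724 for 0.5hr at room temperature. cAMP was measured by HTRF competition, 1hr.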

[13] = biological target: D(2) dopamine receptor (Homo sapiens) (UniProt P14416); experiment: Dopamine D2 receptor (DRD2) small molecule agonists, cell-based qHTS assay (AID 1963594); also: nearly all actives have a fitted effect of over 35% in size
Chain of D(2) dopamine receptor (Homo sapiens) (P14416 whole entry, looked up): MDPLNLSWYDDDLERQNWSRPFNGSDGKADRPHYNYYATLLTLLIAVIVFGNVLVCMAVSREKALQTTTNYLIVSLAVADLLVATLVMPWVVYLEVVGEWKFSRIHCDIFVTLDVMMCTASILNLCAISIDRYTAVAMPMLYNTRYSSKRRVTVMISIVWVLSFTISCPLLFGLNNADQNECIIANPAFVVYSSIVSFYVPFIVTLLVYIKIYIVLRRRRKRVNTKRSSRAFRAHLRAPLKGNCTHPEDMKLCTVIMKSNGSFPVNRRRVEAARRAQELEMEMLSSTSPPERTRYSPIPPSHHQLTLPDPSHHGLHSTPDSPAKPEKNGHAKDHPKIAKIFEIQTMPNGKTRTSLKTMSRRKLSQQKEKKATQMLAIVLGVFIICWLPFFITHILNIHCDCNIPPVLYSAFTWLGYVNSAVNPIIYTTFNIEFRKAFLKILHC
Summary of the method: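 cAMP accumulation in DRD2-HEK293 cells measured by HTRF after 1 h detection; compounds added 10 min before NKH477 (200nM […]) forskolin-analogue stimulation, 30 min at room temperature, with Ro20-1724 present at 0.1 mM final.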

[14] = biological target: D(2) dopamine receptor (Homo sapiens) (UniProt P14416); experiment: Dopamine D2 receptor (DRD2) small molecule antagonists, cell-based qHTS assay (AID 1963595; active = well fitted inhibition curve with a large enough effect in the signal ratio in the repeat runs, with a control signal flat; the % refers to the signal ratio; also: potency is read from the fitted curve at half-maximal effect)
Summary of the method: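 HEK293 cells stably expressing DRD2 were preincubated with 0.1 mM Ro20-1724, then with compound for 10 min at room temperature. Cells were stimulated with 200 nM NKH477 plus 12 nM quinpirole for 30 min, and cAMP was read by HTRF.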

[15] = p53 small molecule agonists, cell-based qHTS assay with human liver microsomes: qHTS cell viability counter screen (AID 1963579); also: nearly all actives have a fitted effect of over 45% in size; also: potency is read from the fitted curve at half-maximal effect
Summary of the method: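 In this multiplexed counter screen, the reporter plates were subsequently treated with CellTiter-Glo so that cell viability, reflected by luminescence, could be recorded for p53RE-bla cells dosed 16 h with compounds under microsomal activation (HLM and NADPH).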

[16] = biological target: 5-hydroxytryptamine receptor 2A (Homo sapiens) (UniProt P28223); experiment: 5-hydroxytryptamine receptor 2A (HTR2A) small molecule antagonists, cell-based qHTS assay (AID 1963586); also: nearly all actives have a fitted effect of over 45% in size; also: potency is read from the fitted curve at half-maximal effect
Chain of 5-hydroxytryptamine receptor 2A (Homo sapiens) (P28223 whole entry, looked up): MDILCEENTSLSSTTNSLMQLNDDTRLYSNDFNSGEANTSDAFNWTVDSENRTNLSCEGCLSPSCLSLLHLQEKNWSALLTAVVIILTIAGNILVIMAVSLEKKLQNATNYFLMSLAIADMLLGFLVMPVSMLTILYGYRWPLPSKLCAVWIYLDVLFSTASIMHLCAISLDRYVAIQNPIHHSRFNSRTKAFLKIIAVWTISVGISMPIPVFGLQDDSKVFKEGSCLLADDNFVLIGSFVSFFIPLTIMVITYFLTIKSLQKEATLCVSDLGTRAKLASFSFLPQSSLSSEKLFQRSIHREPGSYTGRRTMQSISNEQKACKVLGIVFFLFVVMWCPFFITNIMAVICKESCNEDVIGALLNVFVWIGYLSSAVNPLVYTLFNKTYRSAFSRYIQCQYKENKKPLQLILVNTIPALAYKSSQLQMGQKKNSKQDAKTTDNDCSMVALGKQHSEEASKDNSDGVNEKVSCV
Summary of the method: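 Antagonist-mode intracellular calcium assay: DOI (4 nM) added after 5 min compound pre-incubation at room temperature to dye-loaded HTR2A-CHO cells. Fluorescence followed for 3 min, sampled every second.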

[17] = biological target: 5-hydroxytryptamine receptor 2A (Homo sapiens) (UniProt P28223); experiment: 5-hydroxytryptamine receptor 2A (HTR2A) small molecule agonists, cell-based qHTS assay (AID 1963587); also: nearly all actives have a fitted effect of over 30% in size
Summary of the method: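 Kinetic calcium-flux fluorescence (2 min, 1 sec intervals) after compound addition in agonist mode. HTR2A-CHO cells were cultured 18 h, then dye-loaded 1 h at 37 C.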

[18] = biological target: Beta-2 adrenergic receptor (Homo sapiens) (UniProt P07550); experiment: Adrenergic beta2 receptor (ADRB2) small molecule antagonists, cell-based qHTS assay (AID 1963592); also: series mostly up to about 92 µM; nearly all actives have a fitted effect of over 50% in size
Summary of the method: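 Cells (CHO, stable ADRB2 overexpression) incubated 18-20hr at 37C; compounds added from DMSO; agonist mix (1nM isoproterenol, 100uM IBMX, 25uM Ro-20-1724) added; 0.5hr RT; d2-cAMP and anti-cAMP-cryptate added; 1hr RT; 665/615 nm read.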

[19] = biological target: Muscarinic acetylcholine receptor M1 (Homo sapiens) (UniProt P11229); experiment: Cholinergic receptor muscarinic 1 (CHRM1) small molecule antagonists, cell-based qHTS assay (AID 1963588); also: nearly all actives have a fitted effect of over 40% in size
Summary of the method: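 CHRM1-CHO calcium-flux assay, antagonist mode. Cells were seeded 18 h, dye-loaded 1 h at 37 C and given compound for 5 min at RT, then acetylcholine was added at 50nM. FDSS fluorescence was read 3 min; 15 concentrations, three runs.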

Measured: Potency

Cc1cccc(C(C)(C)C)c1O
not listed: [15] | [16] | [17] | [18] | [19]
inactive: all other assays above

CCCCCCCCCCCC(=O)Cl
not listed: [6] | [8] | [19]
inactive: all other assays above

Cc1nc(C)nc(N2C[C@@H](C)N(c3ccnc([C@@H](C)O)n3)[C@@H](C)C2)n1
not listed: [10] | [11] | [12] | [15] | [19]
inactive: all other assays above

CCc1cc(Cc2cc(CC)cc(C(C)(C)C)c2O)c(O)c(C(C)(C)C)c1
active: [1] 13.7 µM
not listed: [5] | [7] | [10] | [12] | [18] | [19]
inactive: all other assays above

CC(C(=O)O)c1ccc(C(=O)c2ccccc2)s1 (centres undefined)
not listed: [7] | [8] | [10] | [11]
inactive: all other assays above

COC(=O)C1=C(C)NC(C)=C(C(=O)OCCN2CCN(C(c3ccccc3)c3ccccc3)CC2)C1c1cccc([N+](=O)[O-])c1 (centres undefined)
active: [16] 8.18 µM
not listed: [5] | [6] | [8] | [10] | [13]
inactive: all other assays above

CN1CCC(=C2c3ccccc3C=Cc3ccccc32)CC1
active: [14] 13.3 µM
inactive: [1] | [2] | [3] | [4] | [5] | [6] | [8] | [10] | [11] | [13]

CNc1ccc(O)cc1
inactive: [3] | [4] | [5] | [6] | [17] | [9]
active: [1] 54.4 µM | [2] 24.3 µM | [15] 25.7 µM

NNc1nc(-c2ccc([N+](=O)[O-])cc2)cs1
active: [1] 30.6 µM | [2] 30.6 µM
not listed: [7] | [8] | [10] | [11] | [13] | [18]
inactive: all other assays above
